Bioassay records from PubChem BioAssay.
This is a sample that favours compounds with a hit; in the whole collection about 18% have one here.
IL1B secr inh – blocks inflammasome-driven IL-1 beta release | activity change, % at 57.5 µM | hit rate 4.7% among 360,000 | THP-1 LPS/ATP IL-1B secretion, AlphaLISA, 16 h; stronger effect = lower value; in the data active means activity change below about -50%; inconclusive means mostly about -30% to -49%
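THP-1 cells pretreated 1 hr with compounds (up to 57.5 uM final), then stimulated with LPS (250 ng/mL final) plus ATP (1.25 mM final); secreted IL-1B measured by AlphaLISA after 16 hr, decreased signal indicating inhibition.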
DT40 TDP1 CPT – growth inhibition of DT40 Tdp1-/-;hTDP1 cells with camptothecin (screen for TDP1 inhibitors) | chicken DT40 Tdp1-/-;hTDP1 cells + 20 nM CPT, ATP luminescence, 48 h | Potency, µM (titrated, usually from 46.2 µM), hits mostly inhibitors | hit rate 12% among 420,000 | AID 686979; further: nearly all actives have a fitted effect of over 55% in size
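Chicken DT40 Tdp1-/- cells complemented with human TDP1, 400 cells/well, exposed to compounds plus 20 nM camptothecin for at least 48 h at 37 C; viability read as ATP content by CellTiter-Glo luminescence.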
TDP1 cell noCPT – qHTS for Inhibitors of human tyrosyl-DNA phosphodiesterase 1 (TDP1): qHTS in cells in absence of CPT; DT40 Tdp1-/- hTDP1 cells, no CPT, ATP luminescence, 48 h; Potency, µM (top dose mostly 46.2 µM), most hits filed as inhibitors; hit rate 15% among 420,000; AID 686978, 2013; further: nearly all actives have a fitted effect of over 55% in size
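Chicken DT40 Tdp1-/- cells complemented with human TDP1, screened without camptothecin (DMSO vehicle only), 400 cells/well. Compounds pin-transferred, cells incubated at 37 °C for at least 48 hr. Growth read as ATP-dependent luminescence (CellTiter-Glo, 30 min at RT).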
TDP1 inh – blocks human tyrosyl-DNA phosphodiesterase 1; Potency, µM (top dose mostly 130 µM), usual class: inhibitors; recombinant TDP1, AlphaScreen DNA substrate cleavage; Q9NUW8; hit rate 0.28% among 350,000; further: nearly all actives have a fitted effect of over 40% in size
Target sequence (Q9NUW8 whole entry, looked up): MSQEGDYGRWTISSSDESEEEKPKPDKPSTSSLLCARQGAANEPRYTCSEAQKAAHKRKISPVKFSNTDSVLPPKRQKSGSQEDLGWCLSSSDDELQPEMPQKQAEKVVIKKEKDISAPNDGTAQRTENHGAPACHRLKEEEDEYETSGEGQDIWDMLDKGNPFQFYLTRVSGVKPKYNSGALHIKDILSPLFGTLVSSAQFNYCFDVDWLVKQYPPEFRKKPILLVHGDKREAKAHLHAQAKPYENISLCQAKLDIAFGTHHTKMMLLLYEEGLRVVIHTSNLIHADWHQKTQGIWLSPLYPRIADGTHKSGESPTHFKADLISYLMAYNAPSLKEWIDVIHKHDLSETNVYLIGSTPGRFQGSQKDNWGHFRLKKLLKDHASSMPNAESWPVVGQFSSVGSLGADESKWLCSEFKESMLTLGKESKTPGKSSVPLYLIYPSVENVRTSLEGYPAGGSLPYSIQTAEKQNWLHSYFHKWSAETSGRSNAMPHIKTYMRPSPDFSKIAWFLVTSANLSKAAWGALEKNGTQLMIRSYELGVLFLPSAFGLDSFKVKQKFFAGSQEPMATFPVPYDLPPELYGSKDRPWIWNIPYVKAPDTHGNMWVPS
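Compounds were preincubated with Tdp1 (1 nM final) for 15 min at room temperature before substrate (15 nM final) started a 5 min reaction; beads (10 ug/ml final) were then added for 10 min before AlphaScreen detection.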
TGFb SMAD3 inh – blocks TGF-b signaling | HepG2 CAGA-GFP TGF-b/SMAD3 reporter, GFP fluorescence, 18 h; TGF-beta stimulated, 500 pg/mL final | Potency, µM (doses to about 46.1 µM), usual class: inhibitors | hit rate 1.2% among 410,000; further: nearly all actives have a fitted effect of over 65% in size
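Read-out: total well GFP (ex488/em500-530) summed from mean per-cell fluorescence. Cells: HEPG2 CAGA-GFP, 1% FBS DMEM, 18 h at 37 degrees C with 500 pg/mL final TGF-beta. Unstimulated wells served as the full-inhibition control; stimulated DMSO wells = 0%.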
HepG2 tox – HepG2 cytotoxicity, counter-screen for TGF-b inhibitors; HepG2 CAGA-GFP viability, ATP luminescence, 18 h; Potency, µM (top dose mostly 46.1 µM), hits mostly cytotoxic; hit rate 0.76% among 410,000
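HepG2 CAGA-GFP cells (1000/well, DMEM with 1% FBS) received compound, then TGF-beta at 500 pg/mL final, and were incubated 18 hours at 37 degrees C. Viability was read by CellTiter-Glo luminescence. Media-only wells were set as complete cell-killing and DMSO as no toxicity.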
Numbers stand for hits; [ ] = dose if it differs, or a comment. Unless noted, the call rests on the fitted dose curve; in most records, active means well fitted curve in the direction sought with a large enough effect; inconclusive means small, poorly fitted or top-dose-only effect, or another doubt; inactive means no such curve, though single readings can be large; an effect the other way counts as inactive or inconclusive.

CCOC(=O)c1cc(C)n(-c2c(C)n(C)n(-c3ccccc3)c2=O)c1C was read as IL1B secr inh inactive, DT40 TDP1 CPT inactive, TDP1 cell noCPT inactive, TDP1 inh inactive, TGFb SMAD3 inh inconclusive and HepG2 tox inactive.
CC(=O)N1C2(C=CC1(C)C(=O)NCc1ccccn1)CCCCC2 (stereo unspecified) was read as TDP1 inh inactive.
For CC[C@@]1([C@@H]2O[C@@H]([C@H]3O[C@@](O)(CO)[C@H](C)C[C@@H]3C)C[C@@H]2C)CC[C@@H]([C@]2(C)CCC3(C[C@H](O)[C@@H](C)[C@@H]([C@@H](C)[C@@H](OC)[C@H](C)C(=O)O)O3)O2)O1 (stereo partly specified) the results were TDP1 inh inactive.
For CN1CCN(C(=S)c2cn(Cc3cccc(F)c3)c3ccccc23)CC1 the results were IL1B secr inh inactive, DT40 TDP1 CPT inconclusive, TDP1 cell noCPT 21µM, TDP1 inh inactive, TGFb SMAD3 inh inactive and HepG2 tox inactive.
Screening CN(C)C(=O)COc1ccccc1C(=O)OCC(=O)N(CCC#N)c1ccccc1 returned DT40 TDP1 CPT inactive, TDP1 cell noCPT inactive, TGFb SMAD3 inh inactive and HepG2 tox inactive.
For Cc1ccc(C(=O)N2CCN(CCNC(=O)C(=O)NCc3ccc(Cl)cc3)CC2)cc1 the results were IL1B secr inh inactive, DT40 TDP1 CPT 16µM, TDP1 cell noCPT inconclusive, TDP1 inh inactive, TGFb SMAD3 inh inactive and HepG2 tox inactive.
COc1cccc(C(=O)Nc2nc3ccc(S(=O)(=O)N4CCCC4)cc3s2)c1 was read as DT40 TDP1 CPT 4.6µM, TDP1 cell noCPT 5.2µM, TDP1 inh inactive, TGFb SMAD3 inh inconclusive and HepG2 tox inactive.
Screening O=P1(O)Oc2c(c(-c3ccccc3)cc3ccc4ccccc4c23)-c2c(-c3ccccc3)cc3ccc4ccccc4c3c2O1 returned TDP1 inh inactive.
For COc1ccc(-c2nc(-c3ccc(O)cc3O)cs2)cc1OC the results were IL1B secr inh -67, DT40 TDP1 CPT inconclusive, TDP1 cell noCPT inconclusive, TDP1 inh inactive, TGFb SMAD3 inh inactive and HepG2 tox inactive.
`CCN(CC)C(=O)CSc1nnc2ccc3ccccc3n12` gave DT40 TDP1 CPT inactive, TDP1 cell noCPT inactive, TDP1 inh inactive, TGFb SMAD3 inh inactive and HepG2 tox inactive.
COc1ccccc1CCNC(=O)CCc1c(C)c2cc3c(C)c(C)oc3cc2oc1=O was read as DT40 TDP1 CPT 18.4µM, TDP1 cell noCPT 16.4µM, TDP1 inh inactive, TGFb SMAD3 inh inactive and HepG2 tox inactive.
`CS(=O)(=O)c1ncc(Cl)c(C(=O)N(Cc2ccc(Cl)cc2)Cc2ccco2)n1` gave DT40 TDP1 CPT 0.65µM, TDP1 cell noCPT 1.3µM, TDP1 inh inactive, TGFb SMAD3 inh 5µM and HepG2 tox 3.2µM.
For COc1ccccc1/C=C1\SC(=S)N(CCC(=O)NCCc2ccc(O)cc2)C1=O the results were IL1B secr inh -82, DT40 TDP1 CPT inconclusive, TDP1 cell noCPT 16µM, TDP1 inh inactive, TGFb SMAD3 inh inconclusive and HepG2 tox inactive.
Screening COc1ccc(CC(=O)Nc2nnc(C(C)(C)C)s2)cc1OC returned IL1B secr inh inactive, DT40 TDP1 CPT inconclusive, TDP1 cell noCPT 16.4µM, TDP1 inh inactive, TGFb SMAD3 inh inactive and HepG2 tox inactive.
For O=C(NCCc1c[nH]c2ccccc12)C(=O)NCC1OCCCN1S(=O)(=O)c1ccccc1 (stereo unspecified) the results were IL1B secr inh inactive, DT40 TDP1 CPT inactive, TDP1 cell noCPT 16.4µM, TDP1 inh inactive, TGFb SMAD3 inh inactive and HepG2 tox inactive.
Screening O=c1[nH]c2ccccc2c(=O)c2ccccc12 returned IL1B secr inh inactive, DT40 TDP1 CPT inactive, TDP1 cell noCPT inactive, TGFb SMAD3 inh inactive and HepG2 tox inactive.
For COc1ccc(NC(=O)CSc2nnc(-c3ccccc3C)n2N)cc1 the results were IL1B secr inh inactive, DT40 TDP1 CPT 16µM, TDP1 cell noCPT 21µM, TDP1 inh inactive, TGFb SMAD3 inh inconclusive and HepG2 tox inactive.
For CS(=O)(=O)c1ccc(Cl)c(NC(=O)c2cccc(-n3cnnn3)c2)c1 the results were IL1B secr inh inactive, DT40 TDP1 CPT inactive, TDP1 cell noCPT inconclusive, TDP1 inh inactive, TGFb SMAD3 inh inactive and HepG2 tox inactive.
Screening O=C(O)C1CCC(c2ccc(-c3ccccc3)cc2)CC1 (stereo unspecified) returned IL1B secr inh inactive, DT40 TDP1 CPT inactive, TDP1 cell noCPT inactive, TDP1 inh inactive, TGFb SMAD3 inh inactive and HepG2 tox inactive.
CCN(CC)C(=O)N1CCc2ccccc21 was read as IL1B secr inh inactive, DT40 TDP1 CPT inactive, TDP1 cell noCPT inactive, TDP1 inh inactive, TGFb SMAD3 inh inactive and HepG2 tox inactive.
Screening Cn1c(SCC(=O)c2ccc(F)cc2)ncc(C(=O)Nc2ccccc2)c1=O returned IL1B secr inh inactive, DT40 TDP1 CPT inconclusive, TDP1 cell noCPT inconclusive, TGFb SMAD3 inh inactive and HepG2 tox inactive.
`CCOc1cc(/C=C/C(=O)c2ccc(C)cc2)ccc1OCC(=O)N(C)C` gave IL1B secr inh -105, DT40 TDP1 CPT 18µM, TDP1 cell noCPT 21µM, TDP1 inh inactive, TGFb SMAD3 inh inconclusive and HepG2 tox inactive.
`O=C(NCCc1ccccc1)c1ccc(Cl)cc1[N+](=O)[O-]` gave IL1B secr inh inactive, DT40 TDP1 CPT inactive, TDP1 cell noCPT inactive, TGFb SMAD3 inh inactive and HepG2 tox inactive.
For CCN1CCN(c2cc(C)c3cc(NC(=S)N4CCN(c5ccc(F)cc5)CC4)ccc3n2)CC1 the results were IL1B secr inh inactive, DT40 TDP1 CPT 21µM, TDP1 cell noCPT inconclusive, TDP1 inh inactive, TGFb SMAD3 inh inactive and HepG2 tox inactive.
`CCOC(=O)C1CCN(C(=O)c2ccc3c(c2)NC(=O)/C(=C\c2cccc(C)c2)S3)CC1` gave IL1B secr inh inactive, DT40 TDP1 CPT inconclusive, TDP1 cell noCPT 18µM, TDP1 inh inactive, TGFb SMAD3 inh inactive and HepG2 tox inactive.
Screening COc1cccc(NC(=O)CN2C(=O)NC(C)(c3ccc(C)cc3)C2=O)c1 (stereo unspecified) returned IL1B secr inh inactive, DT40 TDP1 CPT inactive, TDP1 cell noCPT inactive, TDP1 inh 40µM, TGFb SMAD3 inh inactive and HepG2 tox inactive.
Screening Nc1nncn1C(=O)c1ccc(Cl)cc1Cl returned IL1B secr inh inactive, DT40 TDP1 CPT inactive, TDP1 cell noCPT inactive, TDP1 inh inactive, TGFb SMAD3 inh inactive and HepG2 tox inactive.
